Compounds with a hit are over-represented: about 3.5% of the library has one in this group of screens.
GPR151 activ – activators of human GPR151, primary screen, cell-based, PathHunter beta-arrestin, luminescence; G-protein coupled receptor 151 (Homo sapiens), Q8TDV0; PathHunter beta-arrestin GPR151 cells; activation, % at 11.2 µM; 1% of 650,000 active; in the data active = activation above about 4.9%
TEAD-YAP block – TEAD-YAP interaction inhibition, primary screen, TEAD-YAP interaction inhibitor project, luminescence, HEK-TIYL cells | TEAD-Gal4/YAP UAS-luciferase luminescence | inhibition, % at 9.12 µM | 1.4% of 640,000 active | AID 1259422, 2018; in the data active = inhibition above about 32%
FBW7 activator – FBW7 E3 ligase activators, primary screen, biochemical, AlphaScreen, human; F-box/WD repeat-containing protein 7 (Homo sapiens), Q969H0; AlphaScreen FBW7–phospho-cyclin E peptide binding, activator screen; normalized activity (activation), % at 26.1 µM; 0.13% of 650,000 active; AID 1259310, 2017; in the data active = normalized activity above about 1.9%;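 also: purified mutant Fbw7 with reduced substrate affinity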
MITF primary – MITF inhibitors, primary screen, biochemical, AlphaScreen, human | AlphaScreen MITF homodimerization, bead proximity signal | 0.91% of 650,000 active | inhibition, % at 2.6 µM; in the data active = inhibition above about 50%
GPR151 confirm – GPR151 activators, triplicate retest, confirmation, cell-based, PathHunter beta-arrestin, luminescence | activation, % at 11.2 µM | GPR151 PathHunter beta-arrestin cells, 90 min; % of EA-reagent control over plate median | shares compounds with GPR151 activ | 6,700 tested, under 10 active;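 active = mean percent activation across replicates above the confirmation screen cutoff of 4.91%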
GPR119 counter – GPR119 activators in beta-arrestin cells, counter-screen for GPR151 activator project, cell-based, PathHunter beta-arrestin, luminescence, triplicate; shares compounds with GPR151 activ; 0.3% of 6,700 active; activation, % at 11.2 µM; 90 min; 0 = compound-well median, 100 = enzyme-acceptor control;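 active = mean percent activation in the counterscreen above 29.09%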;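 also: counterscreen on off-target GPR119 to flag nonselective hits from the GPR151 activator screen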
Target sequence (Q8TDV5 whole entry, looked up): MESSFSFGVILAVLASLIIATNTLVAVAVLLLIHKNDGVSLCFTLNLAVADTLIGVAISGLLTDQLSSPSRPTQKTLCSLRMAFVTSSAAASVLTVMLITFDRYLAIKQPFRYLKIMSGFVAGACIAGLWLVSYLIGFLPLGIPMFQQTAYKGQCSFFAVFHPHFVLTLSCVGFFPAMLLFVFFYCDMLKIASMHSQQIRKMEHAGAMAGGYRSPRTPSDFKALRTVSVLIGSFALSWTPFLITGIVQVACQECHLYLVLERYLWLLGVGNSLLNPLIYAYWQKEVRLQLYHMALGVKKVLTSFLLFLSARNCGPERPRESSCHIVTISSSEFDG
Numbers stand for hits; 0 = inactive; - = not tested or not shown; ! = not confirmed by another sample.

SMILES	GPR151 activ	TEAD-YAP block	FBW7 activator	MITF primary	GPR151 confirm	GPR119 counter
CC(C)c1ccc(C(O)Cc2nc3ccccc3n2C)cc1 (stereo not drawn)	0	0	0	0	-	-
CC(=O)O[C@]1(C(C)=O)CC[C@H]2[C@@H]3C=C(Cl)C4=CC(=O)CC[C@]4(C)[C@H]3CC[C@@]21C	5.2	-	0	0	0	0
CCOC(=O)c1ccc(NC(=O)CN2C(=O)C3C4C=CC(C5CC45)C3C2=O)cc1 (stereo not drawn)	7.0	0	0	0	0	0
Cc1ccc(CN2C(=O)c3cccc(N)c3C2=O)cc1	0	0	0	0	-	-
COc1cc(C2NC(=O)NC(C)=C2C(=O)Nc2cccc(Cl)c2)cc([N+](=O)[O-])c1O (stereo not drawn)	0	0	0	0	-	-
CCOC(=O)C1CCN(c2nc(-c3ccc(Br)cc3)nc3ccccc23)CC1	0	0	0	0	-	-
O=C(c1ccc(NS(=O)(=O)c2ccccc2)cc1)N1CCCC1	7.2	0	0	0	0	0
CC(=O)NC(=S)Nc1ccc(S(N)(=O)=O)cc1	5.5	0	0	0	0	0
Nc1nc(Nc2ccc(-n3ccnc3)cc2)cc(Nc2ccc3c(c2)OCO3)n1	0	0	0	0	-	-
CCN(CC)CCCNc1nc(-c2ccc(Cl)cc2)nc2ccccc12	0	0	0	0	-	-
O=C(CSc1nc2ccccc2[nH]1)NCCC12CC3CC(CC(C3)C1)C2	0	0	0	0	-	-
Cc1cccc(C)c1NC(=O)CCC(=O)O	20	0	0	0	0	0
C=CCn1cc(/C=c2\sc3n(c2=O)C(c2ccc(OC)cc2)C(C(=O)OCC)=C(C)N=3)c2ccccc21 (stereo not drawn)	5.0	0	0	0	0	0
Cc1[nH]c2ccccc2c1/C=N/Nc1ccccc1[N+](=O)[O-]	6.9	0	0	0	0	0
O=S(=O)(c1ccc(Cl)cc1)N(CCCN1CCOCC1)Cc1cccs1	5.8	0	0	0	0	0
COc1cc(C(=O)Nc2ccc([N+](=O)[O-])cc2)cc(Br)c1OC	5.6	0	0	0	0	0
Cc1cc(OCCCNCCN(C)C)ccc1[N+](=O)[O-]	5.4	0	0	0	0	0
CC(=O)NS(=O)(=O)c1ccc(NC(=O)COc2ccc(Br)cc2)cc1	5.8	0	0	0	0	0
Cc1ccccc1-n1nc2c(c1NC(=O)COc1ccc(Cl)cc1Cl)CS(=O)(=O)C2	8.8	0	0	0	0	0
N#Cc1c(N)nc(SCc2ccccc2)c(C#N)c1-c1ccc(O)cc1	0	0	0	0	-	-
COc1cc2[nH]c(=S)nc(NCC(OC)OC)c2cc1OC	5.5	0	0	0	0	0
C[C@H]1C(=O)N2CCN(Cc3ccc(F)c(F)c3)C[C@@H]2C(=O)N1C	6.8	0	0	0	0	0
CC(C)CC(=O)N1CCN(C(=O)c2cccs2)CC1	0	0	0	0	-	-
CN(c1ccc(C(=O)N2CCCC2)cc1)S(=O)(=O)c1ccc(Cl)cc1	6.6	0	0	0	0	0
CCCNC(=O)c1cccc(N2CCCC2CO)n1 (stereo not drawn)	0	0	0	0	-	-
C=CCn1c(SCC(=O)Nc2sc3c(c2C(=O)OC)CCC3)nc2sc3c(c2c1=O)CCCC3	0	0	0	0	-	-
COc1cc2nc(CN(C)Cc3cc(C)no3)nc(N)c2cc1OC	0	0	0	0	-	-
Cc1cc(C)n2nc(SCC(=O)Nc3c(C)nn(-c4ccccc4)c3C)nc2n1	5.4	0	0	0	0	0
COc1ccc(CN2CCN(Cc3cccc(Br)c3)CC2)cc1OC	0	0	0	0	-	-
CCCc1[nH]n(-c2ccc(F)cc2)c(=O)c1C=Nc1ccc(Cl)c(Cl)c1	0	0	0	0	-	-

Screens from PubChem BioAssay.
